# Reference: ChEMBL document CHEMBL2218924, “A broad activity screen in support of a chemogenomic map for kinase signalling research and drug discovery” (Biochem J, 2013)
# Assays:
# [1] = biological target: Ephrin type-A receptor 4 (Homo sapiens) (UniProt P54764); conditions: at 10 µM
# [2] = biological target: Ephrin type-A receptor 5 (Homo sapiens) (UniProt P54756); conditions: at 1 µM
# [3] = biological target: Ephrin type-A receptor 5 (Homo sapiens) (UniProt P54756); conditions: at 10 µM
# [4] = biological target: T1, Ephrin type-A receptor 8 (Homo sapiens) (UniProt P29322); conditions: at 10 µM
# T1 sequence (whole entry): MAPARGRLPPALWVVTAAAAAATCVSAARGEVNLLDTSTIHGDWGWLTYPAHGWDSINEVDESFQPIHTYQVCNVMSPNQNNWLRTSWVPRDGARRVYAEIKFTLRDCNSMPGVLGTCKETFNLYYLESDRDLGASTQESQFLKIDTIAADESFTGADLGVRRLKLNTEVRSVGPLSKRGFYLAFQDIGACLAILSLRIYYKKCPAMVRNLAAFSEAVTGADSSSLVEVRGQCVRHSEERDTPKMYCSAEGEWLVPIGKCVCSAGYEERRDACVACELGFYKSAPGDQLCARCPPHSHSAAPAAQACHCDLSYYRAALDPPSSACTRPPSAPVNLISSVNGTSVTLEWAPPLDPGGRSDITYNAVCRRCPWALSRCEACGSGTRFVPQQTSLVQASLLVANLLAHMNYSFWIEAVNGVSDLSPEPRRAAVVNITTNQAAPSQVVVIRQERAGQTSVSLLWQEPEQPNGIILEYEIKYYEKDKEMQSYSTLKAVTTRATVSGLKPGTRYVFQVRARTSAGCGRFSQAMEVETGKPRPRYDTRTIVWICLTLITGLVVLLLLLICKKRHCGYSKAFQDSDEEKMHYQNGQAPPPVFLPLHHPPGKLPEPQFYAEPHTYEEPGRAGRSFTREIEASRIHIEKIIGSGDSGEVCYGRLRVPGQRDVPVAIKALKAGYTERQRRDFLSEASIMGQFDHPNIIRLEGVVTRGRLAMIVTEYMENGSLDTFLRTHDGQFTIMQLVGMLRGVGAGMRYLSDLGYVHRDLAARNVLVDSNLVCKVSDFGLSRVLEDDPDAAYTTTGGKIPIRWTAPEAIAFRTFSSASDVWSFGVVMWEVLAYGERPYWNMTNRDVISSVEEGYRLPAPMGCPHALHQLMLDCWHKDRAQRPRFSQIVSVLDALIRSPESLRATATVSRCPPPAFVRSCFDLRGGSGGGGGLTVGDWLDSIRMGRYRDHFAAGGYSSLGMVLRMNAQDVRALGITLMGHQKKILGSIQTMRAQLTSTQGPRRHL
# [5] = biological target: T2, Ephrin type-B receptor 4 (Homo sapiens) (UniProt P54760); conditions: at 1 µM
# T2 sequence (whole entry): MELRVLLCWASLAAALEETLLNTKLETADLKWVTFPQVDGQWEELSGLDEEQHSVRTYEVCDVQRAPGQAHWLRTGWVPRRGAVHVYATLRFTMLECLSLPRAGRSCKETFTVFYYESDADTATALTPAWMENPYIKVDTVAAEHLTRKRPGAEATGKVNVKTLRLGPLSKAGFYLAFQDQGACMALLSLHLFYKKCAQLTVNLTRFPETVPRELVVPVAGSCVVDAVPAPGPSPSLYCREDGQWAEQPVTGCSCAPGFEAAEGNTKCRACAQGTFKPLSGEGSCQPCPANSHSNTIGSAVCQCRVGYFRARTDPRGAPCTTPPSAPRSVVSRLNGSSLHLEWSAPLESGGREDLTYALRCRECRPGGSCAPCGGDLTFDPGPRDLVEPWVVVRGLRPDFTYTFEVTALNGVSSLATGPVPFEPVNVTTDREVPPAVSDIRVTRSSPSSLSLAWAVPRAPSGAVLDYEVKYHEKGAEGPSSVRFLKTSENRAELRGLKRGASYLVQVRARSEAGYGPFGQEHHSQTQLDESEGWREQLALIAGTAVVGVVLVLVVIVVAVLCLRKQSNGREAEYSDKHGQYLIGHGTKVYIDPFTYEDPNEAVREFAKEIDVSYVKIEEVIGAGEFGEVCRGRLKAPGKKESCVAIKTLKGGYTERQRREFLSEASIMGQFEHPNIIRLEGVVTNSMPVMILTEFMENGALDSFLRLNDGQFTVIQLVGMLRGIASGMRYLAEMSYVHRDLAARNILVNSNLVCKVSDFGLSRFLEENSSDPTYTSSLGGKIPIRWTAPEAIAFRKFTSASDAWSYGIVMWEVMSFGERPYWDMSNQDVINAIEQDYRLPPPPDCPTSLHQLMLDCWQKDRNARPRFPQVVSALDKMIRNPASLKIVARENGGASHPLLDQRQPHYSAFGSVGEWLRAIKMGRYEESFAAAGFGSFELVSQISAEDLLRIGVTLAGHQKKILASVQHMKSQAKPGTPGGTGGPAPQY
# [6] = biological target: T2, Ephrin type-B receptor 4 (Homo sapiens); conditions: at 10 µM
# [7] = biological target: Receptor tyrosine-protein kinase erbB-4 (Homo sapiens) (UniProt Q15303); conditions: at 10 µM
# Chain of Receptor tyrosine-protein kinase erbB-4 (Homo sapiens) (Q15303 whole entry): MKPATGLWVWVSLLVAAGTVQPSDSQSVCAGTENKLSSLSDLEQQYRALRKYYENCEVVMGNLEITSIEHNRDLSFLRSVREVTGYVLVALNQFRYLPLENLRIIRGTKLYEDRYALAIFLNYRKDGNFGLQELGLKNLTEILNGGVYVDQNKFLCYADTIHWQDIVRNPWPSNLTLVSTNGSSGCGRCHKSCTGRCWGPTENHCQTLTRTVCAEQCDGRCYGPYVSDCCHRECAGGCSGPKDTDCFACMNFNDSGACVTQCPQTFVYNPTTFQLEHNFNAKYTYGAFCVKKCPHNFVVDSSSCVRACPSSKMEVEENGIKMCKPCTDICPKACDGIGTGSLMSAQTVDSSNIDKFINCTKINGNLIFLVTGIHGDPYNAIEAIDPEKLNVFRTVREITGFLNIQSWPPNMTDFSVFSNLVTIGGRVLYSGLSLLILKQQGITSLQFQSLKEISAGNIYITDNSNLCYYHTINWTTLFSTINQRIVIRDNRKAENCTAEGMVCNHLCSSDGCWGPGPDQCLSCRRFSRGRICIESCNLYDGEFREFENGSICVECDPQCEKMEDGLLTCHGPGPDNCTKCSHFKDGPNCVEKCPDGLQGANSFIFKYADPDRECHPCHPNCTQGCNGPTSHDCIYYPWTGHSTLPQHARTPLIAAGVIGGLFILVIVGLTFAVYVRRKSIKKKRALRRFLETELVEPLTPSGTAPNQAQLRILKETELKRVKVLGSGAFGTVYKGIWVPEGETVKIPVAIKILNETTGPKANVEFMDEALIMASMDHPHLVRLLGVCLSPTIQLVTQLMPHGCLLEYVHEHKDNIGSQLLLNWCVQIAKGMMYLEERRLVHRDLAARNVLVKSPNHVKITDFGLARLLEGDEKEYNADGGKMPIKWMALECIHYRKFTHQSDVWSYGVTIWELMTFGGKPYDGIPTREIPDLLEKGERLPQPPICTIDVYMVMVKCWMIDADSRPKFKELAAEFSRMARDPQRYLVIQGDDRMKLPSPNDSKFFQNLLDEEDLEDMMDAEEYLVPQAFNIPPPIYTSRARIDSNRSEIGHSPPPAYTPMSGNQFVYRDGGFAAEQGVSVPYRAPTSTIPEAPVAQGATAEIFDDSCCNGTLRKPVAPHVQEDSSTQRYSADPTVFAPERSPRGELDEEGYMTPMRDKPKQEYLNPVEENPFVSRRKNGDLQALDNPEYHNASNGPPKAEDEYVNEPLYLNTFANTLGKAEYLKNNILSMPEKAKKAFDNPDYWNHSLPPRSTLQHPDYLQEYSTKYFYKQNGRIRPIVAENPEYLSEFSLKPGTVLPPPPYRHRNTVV
# [8] = biological target: T3, Ephrin type-A receptor 3 (Homo sapiens) (UniProt P29320); conditions: at 10 µM
# T3 sequence (whole entry): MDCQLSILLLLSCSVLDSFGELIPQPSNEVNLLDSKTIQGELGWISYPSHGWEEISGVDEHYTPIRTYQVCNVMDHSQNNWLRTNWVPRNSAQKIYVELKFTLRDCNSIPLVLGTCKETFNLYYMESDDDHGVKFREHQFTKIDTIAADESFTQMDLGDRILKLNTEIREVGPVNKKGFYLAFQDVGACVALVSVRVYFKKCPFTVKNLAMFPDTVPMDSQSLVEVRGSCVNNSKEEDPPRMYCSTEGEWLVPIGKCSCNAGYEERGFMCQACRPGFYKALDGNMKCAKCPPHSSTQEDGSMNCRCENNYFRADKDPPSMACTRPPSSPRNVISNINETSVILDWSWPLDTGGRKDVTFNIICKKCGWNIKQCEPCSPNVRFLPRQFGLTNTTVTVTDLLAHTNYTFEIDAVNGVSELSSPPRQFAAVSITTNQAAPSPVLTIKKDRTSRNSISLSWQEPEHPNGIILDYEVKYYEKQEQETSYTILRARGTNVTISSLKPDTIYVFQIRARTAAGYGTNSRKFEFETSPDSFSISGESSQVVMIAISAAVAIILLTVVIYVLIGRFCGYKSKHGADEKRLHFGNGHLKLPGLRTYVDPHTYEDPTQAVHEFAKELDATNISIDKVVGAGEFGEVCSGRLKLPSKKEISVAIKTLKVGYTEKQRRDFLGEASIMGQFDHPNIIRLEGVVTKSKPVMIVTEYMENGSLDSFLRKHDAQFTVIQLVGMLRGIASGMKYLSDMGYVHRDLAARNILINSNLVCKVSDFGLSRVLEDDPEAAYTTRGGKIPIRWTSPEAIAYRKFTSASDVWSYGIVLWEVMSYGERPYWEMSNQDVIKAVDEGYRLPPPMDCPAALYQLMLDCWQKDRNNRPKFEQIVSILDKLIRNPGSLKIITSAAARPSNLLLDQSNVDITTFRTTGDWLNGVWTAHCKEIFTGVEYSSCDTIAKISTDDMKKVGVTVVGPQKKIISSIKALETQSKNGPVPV
# [9] = biological target: T1, Ephrin type-A receptor 8 (Homo sapiens); conditions: at 1 µM
# [10] = biological target: T4, Ephrin type-B receptor 3 (Homo sapiens) (UniProt P54753); conditions: at 1 µM
# T4 sequence (whole entry): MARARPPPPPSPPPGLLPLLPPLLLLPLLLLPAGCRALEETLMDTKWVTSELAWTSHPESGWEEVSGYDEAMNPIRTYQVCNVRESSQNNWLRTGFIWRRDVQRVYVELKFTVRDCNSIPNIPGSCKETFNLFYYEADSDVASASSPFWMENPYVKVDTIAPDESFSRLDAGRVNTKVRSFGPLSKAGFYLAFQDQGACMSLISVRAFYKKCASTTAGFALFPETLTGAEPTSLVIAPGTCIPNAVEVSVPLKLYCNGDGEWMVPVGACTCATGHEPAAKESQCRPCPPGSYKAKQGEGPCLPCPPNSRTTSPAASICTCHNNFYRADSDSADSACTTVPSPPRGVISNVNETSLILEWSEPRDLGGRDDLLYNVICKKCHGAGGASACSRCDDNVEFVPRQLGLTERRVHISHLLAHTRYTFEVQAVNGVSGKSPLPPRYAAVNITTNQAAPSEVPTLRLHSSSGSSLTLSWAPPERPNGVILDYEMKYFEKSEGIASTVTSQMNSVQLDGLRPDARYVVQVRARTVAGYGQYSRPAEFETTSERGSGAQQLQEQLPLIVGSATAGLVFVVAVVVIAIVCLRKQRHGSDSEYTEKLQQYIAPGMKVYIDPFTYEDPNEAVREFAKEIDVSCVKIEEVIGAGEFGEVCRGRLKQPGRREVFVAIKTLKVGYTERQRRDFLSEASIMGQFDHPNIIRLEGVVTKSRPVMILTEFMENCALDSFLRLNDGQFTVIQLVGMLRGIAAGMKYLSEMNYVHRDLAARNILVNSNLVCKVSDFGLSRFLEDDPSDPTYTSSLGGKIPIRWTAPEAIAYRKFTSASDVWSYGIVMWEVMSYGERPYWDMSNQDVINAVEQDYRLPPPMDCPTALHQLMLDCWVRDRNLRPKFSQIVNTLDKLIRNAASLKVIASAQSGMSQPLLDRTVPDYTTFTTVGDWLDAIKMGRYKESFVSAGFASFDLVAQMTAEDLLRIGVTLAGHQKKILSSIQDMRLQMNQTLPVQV
# [11] = biological target: T4, Ephrin type-B receptor 3 (Homo sapiens); conditions: at 10 µM
# [12] = biological target: T5, Ephrin type-B receptor 1 (Homo sapiens) (UniProt P54762); conditions: at 10 µM
# T5 sequence (whole entry): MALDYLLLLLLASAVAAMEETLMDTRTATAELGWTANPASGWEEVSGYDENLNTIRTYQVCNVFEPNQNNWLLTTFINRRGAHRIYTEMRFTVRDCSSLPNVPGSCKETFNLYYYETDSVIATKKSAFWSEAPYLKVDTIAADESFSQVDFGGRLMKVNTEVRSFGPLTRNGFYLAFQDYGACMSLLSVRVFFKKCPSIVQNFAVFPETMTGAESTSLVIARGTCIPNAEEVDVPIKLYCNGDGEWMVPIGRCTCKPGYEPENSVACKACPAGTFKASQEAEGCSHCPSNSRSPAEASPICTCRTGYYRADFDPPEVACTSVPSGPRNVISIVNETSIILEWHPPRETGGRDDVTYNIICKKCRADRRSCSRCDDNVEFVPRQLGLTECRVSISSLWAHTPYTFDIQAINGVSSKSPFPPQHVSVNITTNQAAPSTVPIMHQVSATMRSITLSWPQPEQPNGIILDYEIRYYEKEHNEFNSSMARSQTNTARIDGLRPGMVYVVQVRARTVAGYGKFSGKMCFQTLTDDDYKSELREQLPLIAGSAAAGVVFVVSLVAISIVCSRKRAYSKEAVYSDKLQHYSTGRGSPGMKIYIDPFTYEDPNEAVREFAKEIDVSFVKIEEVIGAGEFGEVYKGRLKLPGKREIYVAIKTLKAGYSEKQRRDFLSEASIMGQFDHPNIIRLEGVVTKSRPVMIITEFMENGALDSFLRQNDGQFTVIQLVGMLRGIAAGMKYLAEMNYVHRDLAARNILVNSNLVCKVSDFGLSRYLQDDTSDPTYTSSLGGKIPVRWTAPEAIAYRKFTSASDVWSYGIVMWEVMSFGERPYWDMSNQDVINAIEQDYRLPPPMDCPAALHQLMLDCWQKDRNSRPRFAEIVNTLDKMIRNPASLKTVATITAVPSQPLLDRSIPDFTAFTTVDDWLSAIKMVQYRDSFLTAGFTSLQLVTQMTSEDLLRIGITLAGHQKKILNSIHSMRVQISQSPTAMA
# Chain of Ephrin type-A receptor 5 (Homo sapiens) (P54756 whole entry): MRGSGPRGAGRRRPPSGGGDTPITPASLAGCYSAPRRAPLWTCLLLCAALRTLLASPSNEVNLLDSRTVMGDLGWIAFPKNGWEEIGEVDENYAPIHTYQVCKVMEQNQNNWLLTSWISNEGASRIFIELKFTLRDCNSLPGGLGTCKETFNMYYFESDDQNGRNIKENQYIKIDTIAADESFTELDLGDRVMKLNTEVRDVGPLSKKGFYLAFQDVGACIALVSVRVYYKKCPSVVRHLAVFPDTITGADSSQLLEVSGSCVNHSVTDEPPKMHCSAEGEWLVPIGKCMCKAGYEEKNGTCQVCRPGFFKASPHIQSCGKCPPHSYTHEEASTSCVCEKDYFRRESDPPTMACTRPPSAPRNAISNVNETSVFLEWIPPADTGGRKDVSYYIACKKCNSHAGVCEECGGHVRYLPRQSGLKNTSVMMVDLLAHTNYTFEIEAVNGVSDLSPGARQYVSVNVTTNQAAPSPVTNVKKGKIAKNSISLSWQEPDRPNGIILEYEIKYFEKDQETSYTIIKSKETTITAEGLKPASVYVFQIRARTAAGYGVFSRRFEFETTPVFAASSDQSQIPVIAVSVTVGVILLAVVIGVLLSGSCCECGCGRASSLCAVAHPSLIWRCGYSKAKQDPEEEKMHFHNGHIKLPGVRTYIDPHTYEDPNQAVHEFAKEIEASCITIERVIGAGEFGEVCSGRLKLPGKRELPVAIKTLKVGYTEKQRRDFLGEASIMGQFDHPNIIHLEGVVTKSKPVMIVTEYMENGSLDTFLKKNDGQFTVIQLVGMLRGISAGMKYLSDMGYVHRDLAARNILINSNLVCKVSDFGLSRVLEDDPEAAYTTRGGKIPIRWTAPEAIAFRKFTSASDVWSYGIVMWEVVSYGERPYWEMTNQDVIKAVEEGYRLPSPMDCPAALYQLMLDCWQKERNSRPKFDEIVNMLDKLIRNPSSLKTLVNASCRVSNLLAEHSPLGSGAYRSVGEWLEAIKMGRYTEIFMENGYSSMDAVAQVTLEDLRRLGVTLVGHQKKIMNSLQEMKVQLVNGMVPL
# Chain of Ephrin type-A receptor 4 (Homo sapiens) (P54764 whole entry): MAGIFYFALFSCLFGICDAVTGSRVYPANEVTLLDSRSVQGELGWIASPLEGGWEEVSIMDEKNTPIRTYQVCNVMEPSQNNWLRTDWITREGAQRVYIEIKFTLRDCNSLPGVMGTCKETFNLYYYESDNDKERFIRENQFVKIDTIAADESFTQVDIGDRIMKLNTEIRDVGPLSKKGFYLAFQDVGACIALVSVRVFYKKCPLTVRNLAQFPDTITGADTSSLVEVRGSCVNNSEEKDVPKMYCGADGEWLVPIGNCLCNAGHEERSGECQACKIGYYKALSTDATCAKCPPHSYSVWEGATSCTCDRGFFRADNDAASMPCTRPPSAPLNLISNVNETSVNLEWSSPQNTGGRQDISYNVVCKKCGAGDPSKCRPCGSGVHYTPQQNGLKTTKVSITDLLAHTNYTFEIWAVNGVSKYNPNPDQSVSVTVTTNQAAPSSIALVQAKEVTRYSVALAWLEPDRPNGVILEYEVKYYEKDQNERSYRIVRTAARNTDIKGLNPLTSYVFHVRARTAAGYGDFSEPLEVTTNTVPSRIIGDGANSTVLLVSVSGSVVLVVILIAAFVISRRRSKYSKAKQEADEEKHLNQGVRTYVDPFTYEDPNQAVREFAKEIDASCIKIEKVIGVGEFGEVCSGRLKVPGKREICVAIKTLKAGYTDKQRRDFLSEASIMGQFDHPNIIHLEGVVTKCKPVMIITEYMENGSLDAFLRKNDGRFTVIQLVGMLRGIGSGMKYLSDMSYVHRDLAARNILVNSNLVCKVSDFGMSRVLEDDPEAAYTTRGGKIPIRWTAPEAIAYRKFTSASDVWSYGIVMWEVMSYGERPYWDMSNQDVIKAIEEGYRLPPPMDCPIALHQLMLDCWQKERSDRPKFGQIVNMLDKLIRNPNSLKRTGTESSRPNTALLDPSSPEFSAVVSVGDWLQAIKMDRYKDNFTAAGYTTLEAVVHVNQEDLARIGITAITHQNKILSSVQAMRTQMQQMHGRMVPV
smiles,measurement,setting,value
Nc1nccc(-c2c(-c3ccc(F)cc3)ncn2C2CCNCC2)n1,residual activity,[1],71%
same,residual activity,[2],113%
same,residual activity,[3],72%
same,residual activity,[4],60%
same,residual activity,[5],77%
same,residual activity,[6],18%
same,residual activity,[7],66%
O=C1NC(=O)C(c2cn(CCCO)c3ncccc23)=C1c1cnccn1,residual activity,[8],92%
same,residual activity,[9],99%
same,residual activity,[4],94%
same,residual activity,[10],94% (inactive)
same,residual activity,[11],99%
same,residual activity,[5],92%
same,residual activity,[6],98%
CCOc1nc(NC(=O)Cc2cc(OC)ccc2OC)cc(N)c1C#N,residual activity,[3],74%
N#Cc1c(NC(=O)c2cccc3ccccc23)sc2c1CCCC2,residual activity,[12],95%
same,residual activity,[5],90%
same,residual activity,[7],94%
